Bioassay records as filed in PubChem.
Shown are actives, neighbours in structure and some others; about 19% of the full set was active somewhere.
Shiga inhibitor = A qHTS for Small Molecule Inhibitors of Shiga Toxin; Vero cells, Shiga toxin protein synthesis inhibition reporter; inhibition, % at 38.7 µM; 290,000 compounds, 9.2% hits; in the data active = inhibition mostly above about 28%, no sharp cut-off; inactive = mostly below about 43%; also: 0% is about no effect
Pf growth 96h = Primary qHTS for delayed death inhibitors of the malarial parasite plastid, 96 hour incubation. P. falciparum luciferase reporter growth, 96 h. Potency, µM (series often up to 28.7 µM), for inactives: top-dose activity change, negative = inhibition, usual class: inhibitors. 320,000 compounds, 6.9% hits. AID 504834, 2011; also: potency is read from the fitted curve at half-maximal effect; % is scaled to controls: 0 for no effect and ±100 for the full control effect
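96 h incubation, 37 C, 5% CO2, of luciferase-reporter P. falciparum-infected RBCs (2% hematocrit, 0.05% parasitemia final) with test compounds; endpoint luminescence.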
AMA1-RON2 inh = qHTS for Inhibitors of AMA1-RON; Towards Development of Antimalarial Drug Lead: Primary Screen; Plasmodium falciparum AMA1 (3D7) - RON2 peptide interaction; AlphaScreen AMA1-biotinylated RON2 peptide binding; Potency, µM (top dose mostly 58.2 µM), for inactives: top-dose activity change, negative = inhibition, usual class: inhibitors; 360,000 compounds, 0.2% hits; AID 720542, 2013;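 also: potency is read from the fitted curve at half-maximal effect; 0% = vehicle wells and -100% = peptide control; nearly all actives have a fitted effect of over 45% in size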
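AMA1 (3D7) with his tag at 25 nM final met compounds first, then biotinylated RON2 peptide at 25 nM; detection used donor plus acceptor beads, 10 µg/mL apiece, read by AlphaScreen after 30 min at room temperature.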
Pf growth 48h = Primary qHTS for delayed death inhibitors of the malarial parasite plastid, 48 hour incubation; P. falciparum luciferase growth in erythrocytes, 48 h; Potency, µM (titrated, usually from 28.7 µM), for the others: at the highest dose activity change, negative = inhibition, most hits filed as inhibitors; 310,000 compounds, 5.9% hits; AID 504832, 2011; also: potency is read from the fitted curve at half-maximal effect; % is scaled to controls: 0 for no effect and ±100 for the full control effect
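Growth was read as firefly luciferase luminescence after a 48 h, 37 C, 5% CO2 exposure of compounds to reporter-bearing P. falciparum cultures (0.1% parasitemia, 2% hematocrit final) in Albumax-supplemented RPMI 1640.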
CHX counter = Cycloheximide Counterscreen for Small Molecule Inhibitors of Shiga Toxin | 300,000 compounds, 12% hits | cell reporter, cycloheximide protein synthesis inhibition counterscreen | max response, %; in the data active = max response mostly above about 13%, no sharp cut-off; inactive = mostly below about 14%; also: read at 38.3 µM for the half of the compounds with a filed dose; 0% is about no effect
SARS PLpro yeast = qHTS of Yeast-based Assay for SARS-CoV PLP | AID 485353, 2010 | S. cerevisiae expressing SARS-CoV PLpro, growth rescue | Potency, µM (titrated, usually from 32.9 µM), for inactives: at the top dose activity, positive = growth rescue, usual class: activators | 330,000 compounds, 0.19% hits; calls by dose curve; also: potency is read from the fitted curve at half-maximal effect; 0% is about no effect; nearly all actives have a fitted effect of over 55% in size
Active calls of the source: *; i = inactive; ? = inconclusive; . = no result shown; [ ] = dose if it differs, or a comment. Unless noted, calls follow the shape of the dose curve; as a rule, active = well fitted curve in the direction sought with a large enough effect; inconclusive = small, poorly fitted or top-dose-only effect, or another doubt; inactive = no such curve, though single readings can be large; an effect the other way counts as inactive or inconclusive.

SMILES	Shiga inhibitor	Pf growth 96h	AMA1-RON2 inh	Pf growth 48h	CHX counter	SARS PLpro yeast
CCOc1ccc(CCNC(=O)COC(=O)c2cc(OC)c(OC)cc2[N+](=O)[O-])cc1OCC	.	?	-17.0%	14.7µM*	.	2.6%
CCOc1cc(/C=N/NC(=O)c2cccnc2)ccc1OCC(=O)N1CCOCC1	-7.0	i	7.6%	5.7%	-0.9	?
COc1ccc(CCNC(=O)C(=O)N/N=C/c2cccs2)cc1OC	-8.7	?	-7.4%	19.5%	-1.3	0.7%
COc1ccccc1N1CCN(/N=C\c2sccc2C)CC1	99.4*	?	12.6µM*	48.8%	38.4	-0.2%
CCNC(=O)C1CCCN(C(=O)c2ccccc2)CC1 (stereo unspecified)	.	.	-5.6%	.	.	.
O=C(O)c1cc([N+](=O)[O-])c(NCCC2=CCCCC2)c([N+](=O)[O-])c1	-5.9	-101.3%	-16.4%	-12.5%	-6.2	0.2%
ON=C1c2ccccc2-c2ccccc21	23.5*	49.3%	7.4%	.	24.5*	-5.2%
Cc1cc(=O)oc2c(C)c(OC(C)C(=O)NCC(O)c3ccccc3)ccc12 (stereo unspecified)	-9.2	?	-5.7%	?	1.5	-0.6%
COc1ccc(C(=O)NCc2ccncc2)cc1S(=O)(=O)NCc1ccc(Cl)cc1	.	10.4µM*	0.4%	?	.	-1.4%
Cc1cc(NS(=O)(=O)c2ccc(NC(=O)c3ccco3)cc2)nc(C)n1	-13.8	-0.6%	7.8%	.	-5.2	7.6%
CCc1ccc2oc(-c3cc(N)cc(C)c3O)nc2c1	79.8*	28.9%	12.8%	192.6%	36.3*	-1.0%
Cc1nc2c(OCc3ccccc3)cccn2c1N(C)C(=O)C1CCCCC1	.	.	6.6%	.	.	.
O=C(c1cccc(F)c1)N1CCCC(C(=O)N2CCCCC2)C1 (stereo unspecified)	-12.7	?	-3.1%	-24.3%	-3.0	5.3%
O=C(Nc1ccc(F)cc1F)c1csc(-c2ccncc2)n1	14.6	29.6%	11.1%	-9.0%	26.7*	-0.7%
O=C(/C=C/c1ccccc1)NCCSCc1ccccc1Cl	-23.0	?	0.0%	?	11.2*	-25.7%
COc1ccc(C(=O)CC(=O)C(=O)Nc2cc(C)ccc2C)cc1	3.7	9.28µM*	38.8%	.	-2.6	1.4%
COc1ccc(S(=O)(=O)N2CCC(C(=O)NCC3CCCO3)CC2)cc1OC (stereo unspecified)	-4.3	0.1%	19.2%	21.5%	-2.4	1.1%
CC1CC2=C(C(=O)O1)C(c1ccccc1)Nc1ccccc1N2 (stereo unspecified)	-11.0	?	22.0%	-18.1%	-3.2	13.3%
CN(C(=O)C1CCCO1)c1nnc(-c2cnccn2)s1 (stereo unspecified)	18.6	3.29µM*	-8.9%	-8.7%	13.6	-14.0%
CC(=O)Nc1ccc(NC(=O)c2ccccc2C)cc1	24.2	.	-4.4%	16.2%	12.6	-5.8%
CCCCCC(=O)Nc1ccc(N2CCOCC2)c(S(=O)(=O)Nc2ccc(OC)cc2)c1	.	?	1.0%	14.7µM*	.	.
CCNc1ccc(C(=O)NN=C2CCCC2)cc1[N+](=O)[O-]	-15.9	?	27.4%	0.0%	2.9	1.2%
O=C(COC(=O)c1cc2ccccc2cc1O)Nc1ccccc1F	.	.	-28.7%	.	.	0.6%
COC(=O)c1cnn(-c2ccc(C(=O)Nc3cccc(C(C)=O)c3)cc2)c1N	.	?	.	?	.	-4.1%
CCCCN(C(=O)Cc1cccs1)c1nnc(-c2cccnc2)s1	44.0*	-17.5%	-5.8%	16.9%	20.0*	2.6%
SMILES	Shiga inhibitor	Pf growth 96h	AMA1-RON2 inh	Pf growth 48h	CHX counter	SARS PLpro yeast
CN(C)c1ccc(/C=C/c2ccc3ccccc3[n+]2C)cc1	22.5	?	?	0.828µM*	19.0*	-89.1%
COc1ccc(C(=O)NNC(=S)NC(=O)/C=C/c2cccs2)cc1	111.0*	30.8%	35.7%	191.2%	37.1*	-1.5%
CCS(=O)(=O)N1CCN(c2ccc(C(=O)NC34CC5CC(CC(C5)C3)C4)cc2[N+](=O)[O-])CC1	-3.2	5.86µM*	7.4%	5.86µM*	-1.9	5.8%
COc1ccccc1C(CNC(=O)c1ccc(C)c(S(=O)(=O)N2CCCCC2)c1)N1CCCC1 (stereo unspecified)	.	10.4µM*	-0.8%	?	.	-0.7%
O=C(O)C(Cc1ccc(Cl)cc1)NS(=O)(=O)c1ccc(Cl)cc1 (stereo unspecified)	-4.3	26.0%	-8.3%	.	-4.2	1.7%
CCN(CC)C(=O)c1cnn(-c2ccccc2)c1NC(=O)c1ccccc1F	-7.4	0.928µM*	-1.9%	-12.1%	-1.0	-13.9%
COc1ccc(NS(=O)(=O)c2cccc(NC(=O)c3ccc(S(=O)(=O)N4CCCCCC4)cc3)c2)cc1	20.4	13.1µM*	-1.1%	?	0.5	-13.3%
COC1OC(CO)C(OC2OC(C(=O)O)C(OC3OC(COS(=O)(=O)O)C(OC4OC(C(=O)O)C(OC5OC(CO)C(OC6OC(C(=O)O)C(OC7OC(COS(=O)(=O)O)C(OC8OC(C(=O)O)=C[C@H](O)C8OS(=O)(=O)O)C(O)C7NC(C)=O)[C@@H](O)C6O)C(O)C5NC(C)=O)[C@@H](O)C4O)C(O)C3NC(C)=O)[C@@H](O)C2O)C(O)C1NC(C)=O (stereo partly specified)	.	7.57µM*	.	12µM*	.	.
Cn1c(=O)[nH]c(Nc2ccccc2)c([N+](=O)[O-])c1=O	-3.3	?	2.5%	3.9%	1.8	0.1%
CS(=O)(=O)c1ccc(Cl)c(NC(=O)COC(=O)CCCN2C(=O)c3cccc4cccc(c34)C2=O)c1	.	18.5%	15.5%	-16.8%	.	-1.6%
CC(C)NC(=O)C1(C)CN(S(C)(=O)=O)CC(=O)N1CCc1ccccc1F (stereo unspecified)	.	.	0.6%	.	.	.
Cc1cccn2c(=O)c3cc(C(=O)NCCCN4CCCC4=O)n(C)c3nc12	24.3	23.9%	2.7%	-12.0%	12.0	4.6%
CCc1ccc(Nc2n[n+](-c3ccccc3)c(-c3ccc(N(CC)CC)cc3)s2)cc1	51.5*	3.29µM*	26.2%	?	34.5*	-6.3%
